Source: PubChem BioAssay (The Scripps Research Institute Molecular Screening Center)
Shown are actives, neighbours in structure and some others; about 3.4% of the full set was active somewhere.
proKLK7 act: proKLK7 zymogen activators, primary screen, biochemical, fluorescence intensity. Kallikrein-7 (Homo sapiens), P49862. purified proKLK7, EDANS-DABCYL substrate fluorescence; 100% is mature enzyme control, 0% vehicle. activation, % at 7 µM. hit rate 0.9% among 370,000;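 active = activation above the mean of all tested compounds plus 3 SD, computed per campaign excluding outliers beyond control limits, cut at about 13% in these data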
PLCb3 inh: human PLC-beta3 inhibitors, primary screen, biochemical, fluorescence; Purified PLC-beta3, fluorogenic substrate; inhibition, % at 12.2 µM; hit rate 0.18% among 370,000; AID 720704, 2013;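 also: 0% = median of compound wells on plate and 100% = full blocker control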
Target sequence (Q01970 whole entry, looked up): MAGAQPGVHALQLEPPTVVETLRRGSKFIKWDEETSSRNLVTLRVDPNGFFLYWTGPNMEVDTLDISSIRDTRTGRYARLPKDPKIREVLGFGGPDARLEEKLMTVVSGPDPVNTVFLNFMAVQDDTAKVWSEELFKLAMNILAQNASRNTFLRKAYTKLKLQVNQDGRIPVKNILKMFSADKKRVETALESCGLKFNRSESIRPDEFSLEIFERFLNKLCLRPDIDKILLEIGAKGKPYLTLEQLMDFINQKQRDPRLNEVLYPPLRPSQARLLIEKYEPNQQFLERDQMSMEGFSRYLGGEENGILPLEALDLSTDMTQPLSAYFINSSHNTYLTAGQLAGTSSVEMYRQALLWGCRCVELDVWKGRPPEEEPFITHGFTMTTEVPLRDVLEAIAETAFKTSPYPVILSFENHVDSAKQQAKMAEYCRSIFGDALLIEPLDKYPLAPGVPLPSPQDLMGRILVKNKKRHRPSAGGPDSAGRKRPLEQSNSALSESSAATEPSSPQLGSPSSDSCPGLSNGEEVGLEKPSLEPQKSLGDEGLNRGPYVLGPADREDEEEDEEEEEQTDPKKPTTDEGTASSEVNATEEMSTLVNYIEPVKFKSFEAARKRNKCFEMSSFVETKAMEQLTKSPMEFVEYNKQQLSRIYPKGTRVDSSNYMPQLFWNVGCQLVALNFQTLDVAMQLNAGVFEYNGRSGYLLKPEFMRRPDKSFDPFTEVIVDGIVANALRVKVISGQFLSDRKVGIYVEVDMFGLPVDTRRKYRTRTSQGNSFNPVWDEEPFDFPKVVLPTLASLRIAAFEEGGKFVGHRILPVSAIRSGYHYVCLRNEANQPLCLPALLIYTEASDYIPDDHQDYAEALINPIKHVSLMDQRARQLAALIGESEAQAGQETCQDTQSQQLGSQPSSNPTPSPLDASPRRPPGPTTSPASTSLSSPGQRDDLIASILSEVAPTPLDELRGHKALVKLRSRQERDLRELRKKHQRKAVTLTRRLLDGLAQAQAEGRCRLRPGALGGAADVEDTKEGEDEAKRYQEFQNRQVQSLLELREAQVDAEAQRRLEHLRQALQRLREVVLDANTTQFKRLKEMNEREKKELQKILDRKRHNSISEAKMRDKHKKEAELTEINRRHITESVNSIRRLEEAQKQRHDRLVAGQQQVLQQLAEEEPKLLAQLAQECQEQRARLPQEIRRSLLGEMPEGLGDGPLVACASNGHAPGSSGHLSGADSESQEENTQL
ADAM17 inh: ADAM17 inhibitors, primary screen, biochemical, QFRET; hit rate 0.83% among 370,000; inhibition, % at 6.95 µM; Disintegrin and metalloproteinase domain-containing protein 17 (Homo sapiens), P78536; recombinant ADAM17, EDANS/DABCYL FRET peptide cleavage; AID 720648, 2013;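 active = inhibition above the mean of compounds lying between control limits plus 3 SD, set per campaign, cut at about 8.5% in these data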;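 also: 0% = DMSO-only wells as the low control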
ADAM10 inh: human ADAM10 inhibitors, primary screen, biochemical, QFRET, HTS; inhibition, % at 7 µM; recombinant ADAM10, EDANS/DABCYL FRET peptide cleavage, 3 h; hit rate 0.62% among 370,000;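 active = inhibition above a per-campaign cutoff equal to the mean of compounds falling between control-based bounds plus 3 SD, cut at about 20% in these data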;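 also: 0% = DMSO wells while the 100% control is not disclosed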
HGIII-sPLA2 inh: human group III sPLA2 inhibitors, primary screen, biochemical, QFRET, BODIPY PC-A2 liposome substrate; AID 743126, 2013; QFRET BODIPY PC-A2 liposome hydrolysis, fluorescence; Group 3 secretory phospholipase A2 (Homo sapiens), Q9NZ20; inhibition, % at 12.2 µM; hit rate 0.56% among 370,000;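 active = inhibition above mean plus 3 SD of compounds lying within the high and low control bounds, cut at about 19% in these data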;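 also: 0% = median of test compound wells and 100% = no enzyme DMSO wells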
PLCg1 inh: PLC-gamma1 enzyme inhibitors, primary screen, biochemical, fluorescence, purified enzyme. 1-phosphatidylinositol 4,5-bisphosphate phosphodiesterase gamma-1 (Homo sapiens), P19174. inhibition, % at 12.2 µM. hit rate 0.84% among 370,000. fluorogenic substrate. AID 720700, 2013; in the data active = inhibition above about 9.5%
PLCg1 ctr: PLC-gamma1 enzyme inhibitors, counter-screen for PLC-beta3 inhibitor project, biochemical, fluorescence. AID 743258, 2014. shares compounds with PLCg1 inh. purified PLC-gamma1, fluorogenic substrate. hit rate 3.1% among 3,300. inhibition, % at 12.3 µM; in the data active = inhibition above about 9.5%
PLCbeta3 conf: PLC-beta3 inhibitor confirmation, biochemical, fluorescence, purified enzyme; hit rate 1% among 3,300; inhibition, % at 12.3 µM; fluorogenic substrate fluorescence; AID 743261, 2014; shares compounds with PLCg1 inh
Numbers without * were called inactive; i = inactive; . = not tested or not shown. Rule as the data show it, unless noted: active = inhibition above about 11%; inactive = the rest.

SMILES | proKLK7 act | PLCb3 inh | ADAM17 inh | ADAM10 inh | HGIII-sPLA2 inh | PLCg1 inh | PLCg1 ctr | PLCbeta3 conf
O=S(=O)(Nc1ccc(Cl)nn1)c1ccccc1 | 0 | -1 | -4 | -1 | 6 | -2 | . | .
O=C(CN1CCCC1)NCC12CC3CC(CC(C3)C1)C2 | 1 | 8 | 6 | 0 | 0 | 11* | -1 | 1
CC(C)N(C(=O)[C@H]1C[C@H](CC(=O)NCCC2=CCCCC2)C(=O)N2CCc3c([nH]c4cc(-c5ccco5)ccc34)[C@]12C)C(C)C | -4 | i | -149 | -496 | -4 | i | . | .
Cc1ccc(OCCn2ccnc2)c([N+](=O)[O-])c1 | 7 | -1 | 0 | 3 | 0 | 13* | -1 | 0
N#C/C(=C\c1ccc(OCc2ccc(F)cc2)cc1)C(=O)Nc1cccc(C(=O)O)c1 | 0 | 8 | 2 | 15 | 4 | 10* | -8 | -12
Cc1c(OCC(=O)NCC(O)c2ccccc2)ccc2c(-c3ccccc3)cc(=O)oc12 (centres undefined) | 0 | 0 | -1 | -12 | -4 | 0 | . | .
O=C(CSc1ccc(-c2cccc([N+](=O)[O-])c2)nn1)N1CCCCC1 | 0 | 0 | 3 | 8 | 11 | 14* | -2 | 3
Cc1ccccc1C1=CC(=O)CC(C)(C)C1=O | 0 | 1 | -3 | -7 | 2 | 2 | . | .
CNCCC=C1c2ccccc2CCc2ccccc21 | 0 | 0 | -6 | -2 | 12 | 12* | -5 | -11
O=c1cc(-c2ccccc2)c2ccc(O)c(CN3CCCCC3)c2o1 | 11 | i | -60 | -228 | 0 | i | . | .
O=c1c2ccccc2c(C=NCc2ccccn2)c(O)n1-c1ccccc1 | 0 | -13 | -4 | -9 | 1 | -10 | . | .
C#CCOc1ccccc1C(=O)NNc1ccc([N+](=O)[O-])cc1[N+](=O)[O-] | 0 | 1 | -2 | -7 | 0 | 0 | . | .
COCCCNC(=O)C[C@@H]1C[C@@]2(C(=O)OC)CCCCC=C2N(CCC2=CCCCC2)C1=O | 1 | 4 | 0 | 2 | -7 | -1 | . | .
Cc1ccc(C(=O)CSc2ccc(-c3cccnc3)nn2)cc1 | 1 | -5 | -1 | 8 | -56 | 3 | . | .
O=C(Oc1cccc(N2C(=O)CCC2=O)c1)C1CC(=O)N(c2ccc(Br)cc2)C1 (centres undefined) | 0 | 11* | 4 | 11 | -2 | 7 | -3 | 3
COc1ccc(C2Nc3ccccc3C(=O)N2O)cc1OC (centres undefined) | 0 | -16 | -10 | -20 | 5 | -11 | . | .
CCCC(O)(c1ccc(OC)cc1)C(CN1CCOCC1)c1ccc(Cl)cc1 (centres undefined) | 1 | 1 | 6 | 16 | -8 | 11* | -1 | 4
CC(C)NS(=O)(=O)c1ccc(Oc2ncc(C(F)(F)F)cc2Cl)cc1 | 1 | 2 | 8 | 12 | -6 | 8 | . | .
Cc1cnc2ccc(F)cc2c1 | 1 | 6 | 3 | 5 | 10 | 12* | -5 | -4
Cn1c(=O)c2c(nc(-n3ccnc3)n2Cc2ccccc2)n(C)c1=O | -1 | 2 | 3 | 0 | -1 | 10* | -1 | 0
Cc1csc2nc(O)c(C(=O)NCCCN3CCCC3=O)c(=O)n12 | -1 | 4 | 3 | 2 | 4 | 9.7* | -7 | -4
